Hits are enriched below; roughly 2% of the tested compounds scored in any of these assays.
697 NFkB inh: inhibitors of the PMA/ionomycin-induced NF-kB reporter in 697 B cells. inhibition, % at 4 µM. hit rate 0.33% among 330,000. 697 B-cell NF-kB luciferase reporter, 16 h; in the data active = inhibition above about 35%
COUP-TFII inh: inhibitors of human COUP-TFII (NR2F2); P24468; HEK293T NGFI-A luciferase reporter, luminescence; inhibition, % at 8.6 µM; hit rate 0.7% among 370,000;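 active = inhibition above a per-plate cutoff, mean inhibition of test wells between control levels plus 3 SD, cut at about 38% in these data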;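 also: cells cotransfected with COUP-TFII expression vector driving the NGFI-A reporter; 0% = median of COUP-TF2 test wells and 100% = reporter-only cells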
Gli-Sufu antag: blocks Gli-Sufu signaling in a luciferase reporter | Sufu-KO-LIGHT fibroblasts, Gli luciferase reporter luminescence | inhibition, % at 5 µM | hit rate 0.74% among 340,000 | AID 588413;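 active = inhibition above about 55%, limit read from the data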;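 also: 0% = DMSO-treated cells and 100% = wells with medium but no cells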
GalR3 antagonist: antagonists of human GalR3 | O60755 | HEK293 GalR3-CNG cAMP membrane potential fluorescence; galR3 body fused to GalR1 C-terminus | inhibition, % at 3 µM | hit rate 0.44% among 360,000 | AID 651719;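 active = inhibition above the screen-wide average plus 3 SD, cut at about 13% in these data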;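 also: forskolin and galanin both at EC90 stimulate the cells; cAMP rise reported by CNG channel membrane potential dye signal; 0% = forskolin plus galanin with DMSO and 100% = forskolin alone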
Target sequence (O60755 1-299 limits assumed): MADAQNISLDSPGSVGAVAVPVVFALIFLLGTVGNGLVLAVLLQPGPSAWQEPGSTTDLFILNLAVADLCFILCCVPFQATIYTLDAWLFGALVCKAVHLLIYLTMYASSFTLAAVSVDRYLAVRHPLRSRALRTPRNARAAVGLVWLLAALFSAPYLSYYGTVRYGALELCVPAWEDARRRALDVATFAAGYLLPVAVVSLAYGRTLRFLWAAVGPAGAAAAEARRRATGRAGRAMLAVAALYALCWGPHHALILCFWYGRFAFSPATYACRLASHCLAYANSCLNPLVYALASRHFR
Jurkat NFkB inh: lowers PMA/ionomycin-induced NF-kB signal in Jurkat cells | PMA/ionomycin-induced NF-kB luciferase reporter, luminescence | AID 435003 | inhibition, % at 4 µM | hit rate 0.53% among 330,000; in the data active = inhibition above about 50%
697 NFkB conf: inhibitors of the PMA/ionomycin-induced NF-kB reporter in 697 B cells, retest. AID 449746. shares compounds with 697 NFkB inh. hit rate 35% among 2,000. inhibition, % at 4 µM. 697 B-cell NF-kB luciferase, 16 h; in the data active = inhibition mostly above about 28%, no sharp cut-off; inactive = mostly below about 22%
* hit, by the source's call; i = inactive; . = not tested or not shown.

SMILES	697 NFkB inh	COUP-TFII inh	Gli-Sufu antag	GalR3 antagonist	Jurkat NFkB inh	697 NFkB conf
Cc1ccc(/C=C/c2nc3ccccc3c(=O)[nH]2)cc1	-254	-55	-58	-4	-73	-255
CCN(CC)S(=O)(=O)c1ccc2c(c1)nc(CCC(=O)Nc1cccc(C(F)(F)F)c1)n2CC	-4	19	3	-3	-5	.
CCOc1ccc(C2CC(=O)c3c([nH]c(C(=O)OC)c3C)C2)cc1OC (stereo not given)	16	0	9	-2	-6	.
CCOC(=O)c1oc2ccc(S(=O)(=O)n3nc(-c4ccccc4)cc3N)cc2c1C	-13	-2	47	3	33	.
Nc1[nH]c(C(=O)c2ccccc2)c(-c2cccnc2)c1C(=O)NCCc1c[nH]c2ccccc12	.	-13	.	.	.	.
COc1ccc(-c2cc(C(=O)N3CCCC3)c3ccccc3n2)cc1	-25	-15	-23	-6	-7	.
COc1ccc(NS(=O)(=O)c2cccc(C(=O)N/N=C/c3cccs3)c2)cc1	11	5	-15	-4	6	.
O=[N+]([O-])c1ccc(/C=C/c2ccc3cccc(O)c3n2)cc1	-168	-52	4	-5	-137	.
CCN(C(=O)Cn1nc(C)n2c(cc3cc(C)ccc32)c1=O)c1ccccc1	-7	-11	-8	-8	3	.
CC(=O)Nc1ccc(/C=C(\C#N)C(=O)NC2CCCCC2)cc1	46*	-24	3	-2	3	-8
Cn1nc(-c2ccc(Cl)cc2)nc2c(=O)n(C)c(=O)nc1-2	-316	.	.	.	28	-293
CN(C)CCCN=Cc1c(-c2ccccc2)[nH]n(-c2nc3ccccc3s2)c1=O	42*	-22	1	-3	13	44*
CCn1c(=O)n(CC(=O)N2CCN(c3ccc(F)cc3)CC2)c(=O)c2ccccc21	.	11	.	.	.	.
Cc1oc(C(C)(C)C)cc1C(=O)Nc1cccc(/C=C/C(=O)O)c1	2	8	-5	3	-1	.
CC(=O)Oc1c(C)cc(Cl)cc1C(=O)Nc1ccc([N+](=O)[O-])cc1Cl	-127	1	73*	6	-28	.
CN(C(=O)c1ccccc1OCC(=O)Nc1ccc(Br)cc1)c1ccccc1	.	-5	.	.	.	.
CCOc1ccc(-c2nc(CSCC(=O)NCc3ccco3)c(C)o2)cc1	99*	5	8	-7	40	99*
CC(=O)Nc1cc(C(=O)N2CCCC2)ccc1Sc1ccc(C)cc1	38*	4	-3	-6	0	15
COc1ccc(-c2noc(N3CCC(C(=O)Nc4ccc(F)cc4)CC3)n2)cc1	31	-6	-6	.	18	.
Cc1ccccc1NC(=O)[C@@H]1CCCN1S(=O)(=O)c1cccc2cccnc12	.	3	.	.	.	.
C[C@@H]1CCCN1c1ccc2c(c1)O[C@H]1CCN(C1)S2(=O)=O	.	-7	.	.	.	.
COc1cccc(-c2nnc(SCC(=O)Nc3cccc4ccccc34)n2Cc2ccco2)c1	.	18	.	.	.	.
CCOc1cc(/C=C2\C(=N)N3N=CSC3=NC2=O)ccc1OS(=O)(=O)c1ccccc1	44*	14	-22	-4	8	19
Cn1c(=O)cc(OCCCC(=O)NC2CCCC2)c2ccccc21	69*	-92	32	-4	4	46*
Nc1ccc(Cc2nc3cc4ccccc4cc3[nH]2)cc1	i	-111	-34	5	-83	-344
SMILES	697 NFkB inh	COUP-TFII inh	Gli-Sufu antag	GalR3 antagonist	Jurkat NFkB inh	697 NFkB conf
COc1ccccc1/C=C1\SC(=S)N(Nc2nc(C)cc(C)n2)C1=O	-24	5	1	-9	-11	.
CN(C)CC(=O)N[C@H]1C[C@@H]2O[C@@H](CO)CC[C@@H]2O[C@@H]1CCc1ccc(-c2ccc(F)cc2)cc1	.	-25	.	.	.	.
COc1ccc(-c2nn(C)c(=O)c3ccccc23)cc1NS(C)(=O)=O	38*	-63	13	-4	-9	32*
CCn1c2ccccc2c2cc(NC(=O)COc3ccccc3OC)ccc21	-17	-1	5	-10	48	.
Cn1c(=O)cc(OCCCC(=O)N2CCCCC2)c2ccccc21	39*	-56	13	-5	-10	42*
Cc1c(C(=O)Nc2ccc3c4c(cccc24)CC3)cccc1[N+](=O)[O-]	-21	-14	1	-2	-2	.
CN1C2CCC1/C(=C\c1ccc(F)cc1)C(=O)/C2=C/c1ccc(F)cc1	-74	14	19	-3	23	.
C=CCCC(=O)N1CCC(C(=O)NC2CCCc3ccccc32)CC1 (stereo not given)	.	1	.	.	.	.
Cc1cc(NC(=O)CCCN2C(=O)/C(=C/c3ccccc3Cl)SC2=S)no1	60*	17	9	-3	18	68*
COc1cc(NC(=O)CCc2c(C)nc3nc(C)nn3c2C)cc(OC)c1	-8	-6	1	-2	-6	.
COc1ccccc1CCc1nnc(CCC(=O)N(C)Cc2cccc3cnccc23)o1	-67	-56	-11	-5	-84	.
CCOc1ccc(C(F)(F)F)cc1NC(=O)c1ccc(OC)c([N+](=O)[O-])c1	40*	4	19	-8	0	26
COc1cc(OC)c(/C=N/NC(N)=S)cc1Br	55*	-13	-9	0	-9	18*
Cc1ccc(-c2nc(CSCC(=O)N3CCOCC3)c(C)o2)cc1	-10	1	-8	-4	-6	.
Cc1nc2cc(-c3ccc(Cl)cc3)nn2c(C)c1CCC(=O)NCc1ccco1	43*	-18	0	9	17	31*
COc1cccc(CC(=O)N(Cc2ccccc2)c2ccccc2C(=O)Nc2cc(OC)ccc2OC)c1	.	20	.	.	.	.
O=C(OCC#CCSc1nnc(-c2ccc3ccccc3c2)o1)c1cccs1	.	-34	.	.	.	.
CC(O)[C@H]1CN=C(N)N1CCCCC1CCCCC1 (stereo not given in full)	5	-15	7	-3	23	.
CCCCn1cnc2c(=O)[nH]ccc21	.	-20	.	.	.	.
CCCCCc1ccc(-c2ccc(/C=C/C(=O)O)cc2)nc1	-85	20	-3	0	-6	.
COc1cc2c3c(c1)c(N=NC(N)=S)c(O)n3C(C)(C)C=C2C	42*	-12	-11	-4	-1	42*
C=CCN1C(C(=O)OC)CN(Cc2cn(Cc3ccc(C)cc3)nn2)CCS1(=O)=O (stereo not given)	.	-6	.	.	.	.
COc1cccc(C(=O)n2ccc3ccc(-c4ccc5ccn(Cc6ccccc6)c5c4)cc32)c1	.	-7	.	.	.	.
COc1ccc(N2CCN(CCCn3c(=S)[nH]c4ccccc4c3=O)CC2)cc1	-309	12	12	-7	-34	-18
O=C(NCCO)[C@H](Cc1ccccc1)NC1(C(=O)NCCN2CCOCC2)CCCCC1	.	-7	.	.	.	.
COc1cc(NC(=O)c2cc3c(C)nc4ccccc4c3o2)cc(OC)c1OC	37*	-4	24	.	13	44*
Cc1ccc(Cn2nnc3c2-c2cc(F)ccc2S(=O)(=O)N(C(C)(C)C)C3)cc1	.	9	.	.	.	.
COC(=O)C[C@@H]1CC[C@@H]2[C@H](COc3ccc(NC(=O)c4cccc(OC)c4)cc3C(=O)N2C)O1	.	20	.	.	.	.
c1ccc2sc(-c3ccc4c(c3)OCO4)nc2c1	-361	.	-70	.	-144	-242

Compound activity from PubChem BioAssay.
